Records with an inconclusive call do not appear. Active and inactive are the calls of the source. How the source made its calls, unless noted: active means hit-call score of the fitted dose curve at least 0.9, where 1 is the maximum; inactive means score below 0.9.
Assays:
[1] = biological target: Nucleoli Translocation, AR (gene 367) (UniProt P10275); assay: UPITT_HCI_U2OS_AR_TIF2_Nucleoli_Antagonist: University of Pittsburgh U2OS Androgen Receptor-Transcriptional Intermediary Factor 2 (AR-TIF2) Antagonism High Content Imaging Assay for Nucleoli Translocation (AID 2283997; active means hit-call score of the fitted dose curve at least 0.9, where 1 is the maximum)
Nucleoli Translocation, AR (gene 367), sequence (P10275 whole entry, looked up): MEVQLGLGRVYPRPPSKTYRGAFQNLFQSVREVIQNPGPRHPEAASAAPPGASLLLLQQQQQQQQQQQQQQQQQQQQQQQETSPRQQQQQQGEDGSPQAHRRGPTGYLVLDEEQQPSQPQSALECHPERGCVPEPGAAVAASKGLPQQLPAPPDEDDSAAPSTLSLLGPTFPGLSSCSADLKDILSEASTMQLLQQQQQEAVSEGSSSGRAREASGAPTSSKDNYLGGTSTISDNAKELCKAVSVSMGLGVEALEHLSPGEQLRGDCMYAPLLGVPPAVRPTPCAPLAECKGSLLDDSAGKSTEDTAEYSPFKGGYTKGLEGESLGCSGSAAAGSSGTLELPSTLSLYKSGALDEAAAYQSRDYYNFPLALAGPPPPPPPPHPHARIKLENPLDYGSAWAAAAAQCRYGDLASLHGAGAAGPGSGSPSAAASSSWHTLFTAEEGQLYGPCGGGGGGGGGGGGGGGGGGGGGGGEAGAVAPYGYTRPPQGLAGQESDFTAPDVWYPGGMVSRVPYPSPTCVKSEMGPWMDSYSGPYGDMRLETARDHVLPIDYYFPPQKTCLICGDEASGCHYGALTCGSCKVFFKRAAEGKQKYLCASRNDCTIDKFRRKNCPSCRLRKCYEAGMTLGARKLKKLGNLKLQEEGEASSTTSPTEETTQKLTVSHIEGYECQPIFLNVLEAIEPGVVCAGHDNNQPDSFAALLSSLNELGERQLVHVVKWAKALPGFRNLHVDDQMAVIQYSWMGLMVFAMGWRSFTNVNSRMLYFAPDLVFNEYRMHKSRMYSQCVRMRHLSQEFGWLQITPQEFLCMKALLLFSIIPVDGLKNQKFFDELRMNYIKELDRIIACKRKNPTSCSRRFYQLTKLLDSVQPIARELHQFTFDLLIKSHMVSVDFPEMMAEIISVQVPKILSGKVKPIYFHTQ
Method in brief: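 Antagonism is read as loss of nucleolar AR-RFP signal relative to DHT, imaged in U2OS cells also carrying GFP-TIF2. Compounds screened at 20 uM final, 0.2% DMSO; primary actives retested in triplicate.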

[2] = biological target: Ratio of Nucleoli Translocation and Cytoplasm, AR (gene 367) (UniProt P10275); assay: UPITT_HCI_U2OS_AR_TIF2_Nucleoli_Cytoplasm_Ratio_Antagonist: University of Pittsburgh U2OS Androgen Receptor-Transcriptional Intermediary Factor 2 (AR-TIF2) Antagonism High Content Imaging Assay for Ratio of Nucleoli Translocation and Cytoplasm (AID 2283999; active means hit-call score of the fitted dose curve at least 0.9, where 1 is the maximum;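 further: antagonists lower the DHT-driven ratio of nucleolar to cytoplasmic red signal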)
Ratio of Nucleoli Translocation and Cytoplasm, AR (gene 367), sequence (P10275 whole entry, looked up): as above
Method in brief: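 This antagonist-mode endpoint tracks AR-RFP localisation, the nucleolus-to-cytoplasm intensity ratio, in TIF2-GFP-coexpressing U2OS cells. DMSO stays at or below 0.5%; testing spans 20 uM single-dose and 0.195–50 uM series, with DHT setting the activity baseline.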

[3] = biological target: Ratio of Nucleoli Translocation and Cytoplasm, AR (gene 367) (UniProt P10275); assay: UPITT_HCI_U2OS_AR_TIF2_Nucleoli_Cytoplasm_Ratio_Agonist: University of Pittsburgh U2OS Androgen Receptor-Transcriptional Intermediary Factor 2 (AR-TIF2) Agonism High Content Imaging Assay for Ratio of Nucleoli Translocation and Cytoplasm (AID 2284000; active means hit-call score of the fitted dose curve at least 0.9, where 1 is the maximum;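 further: hits raise the red nucleolar to cytoplasm ratio above vehicle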)
Method in brief: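 Compounds tested at 20 uM final in primary screen (0.2% DMSO) and 0.195-50 uM final in dose-response (0.5% DMSO). Imaging of human U2OS cells bearing RFP-AR and GFP-TIF2; endpoint is nucleoli/cytoplasm red signal ratio, positive direction relative to DMSO.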

[4] = CCTE_Harrill_HTTr_Apoptosis_MCF7: CCTE's 6-hour Apoptosis Assessment for the High-Throughput Transcriptomics (HTTr) Platform, in MCF-7 cells cultured in DMEM + 10% fetal bovine serum, Harrill Lab (AID 2284011)
Method in brief: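 MCF-7 (DMEM + 10% FBS), 384-well; 8-pt dilution series, 6 h chemical exposure; caspase-3/7 activation via CellEvent Caspase 3/7 Green, HCI; bidirectional fit vs DMSO.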

[5] = CCTE_Harrill_HTTr_CellCount_MCF7: CCTE's Cell Proliferation Assessment for the High-Throughput Transcriptomics (HTTr) Platform, Harrill Lab (AID 2284012; active means hit-call score of the fitted dose curve at least 0.9, where 1 is the maximum;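 further: count of Hoechst-stained nuclei per well by high-content imaging in MCF-7 cells; cells exposed to compound for six hours; intended direction is loss of nuclei count meaning fewer cells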)
Method in brief: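 For this full-screen endpoint, MCF-7 cultures received eight compound dilutions for six hours. Well nuclei counts from Hoechst imaging were analyzed relative to DMSO.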

[6] = Tanguay_ZF_120hpf_MUSC: Oregon State University Tanguay Lab 120 Hour Post-fertilization zebrafish Assay for Muscle Malformation (AID 2284401)
Method in brief: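 Scored as a binary brightfield endpoint at 120 hpf, fitted versus DMSO. Single dechorionated wild-type (Tropical 5D) zebrafish embryos per well, statically exposed at 28C from 6 hpf onward with final DMSO 0.64%.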

[7] = UKN5_HCS_SBAD2_cell_viability: Viability Assessment in the University of Konstanz (UKN) Leist Lab Neurite Outgrowth Assay in human iPSC-derived immature Dorsal Root Ganglia Neurons (UKN5) (AID 2284056)
Method in brief: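 iPSC-derived immature peripheral neurons (SBAD2) seeded on Matrigel with CHIR99021, SU5402 and DAPT, dosed 1 h later for 24 h. Viability from Hoechst H-33342 and calcein-AM live staining, high-content imaging; bidirectional fit versus DMSO.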

[8] = UKN5_HCS_SBAD2_neurite_outgrowth: University of Konstanz (UKN) Leist Lab Neurite Outgrowth Assay in human iPSC-derived immature Dorsal Root Ganglia Neurons (UKN5) (AID 2284070); conditions: actives raise or lower the signal
Method in brief: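 Neurite outgrowth is quantified as calcein-AM-labelled neurite area in human iPSC-derived peripheral neurons treated for 24 h, starting 1 h after plating in medium with CHIR99021 (1.5 uM), SU5402 (5 uM) and DAPT (5 uM).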

[9] = UKN2_HCS_IMR90_neural_migration: University of Konstanz (UKN) Leist Lab Neural Crest Cell Migration Assay in human induced IMR90 Pluripotent Stem Cells (UKN2) (AID 2284204); conditions: actives raise or lower the signal
Method in brief: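 High-content imaging of calcein-AM and Hoechst stained cells quantifies migration into a stopper-defined gap after 24 h compound exposure. Neural crest cells from IMR90 iPSC migrated 24 h in EGF/FGF N2-S medium before dosing; DMSO baseline.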

[10] = UKN4_HCS_LUHMES_neurite_outgrowth: University of Konstanz (UKN) Leist Lab Neurite Outgrowth Assay in human LUHMES cells (UKN4) (AID 2284206); conditions: actives raise or lower the signal
Method in brief: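 Neurite area in dopaminergic-model LUHMES neurons is measured by high-content imaging of calcein-AM after 24 h treatment starting shortly after day-2 replating; Hoechst staining tracks viability.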

[11] = IUF_NPC1b_proliferation_BrdU_72hr: Leibniz Research Institute for Environmental Medicine (IUF) 72-hour Neural Progenitor Cell Bromodeoxyuridine (BrdU) Proliferation Assay (NPC1b) (AID 2284207)
Method in brief: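 Human fetal cortex-derived (GW 16-19) neural progenitor spheres, 0.25-0.35 mm, one per well in EGF/FGF proliferation medium, exposed to compound for 72 h at 37C, pH 7.2-7.6. BrdU incorporation over the final 16 h read by luminescence ELISA, relative to DMSO.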

[12] = IUF_NPC1a_proliferation_area_72hr: Leibniz Research Institute for Environmental Medicine (IUF) 72-hour Neural Progenitor Cell Proliferation Area Assay (NPC1a) (AID 2284208)
Method in brief: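 Spheres of 0.3 mm are plated singly in growth-factor medium and exposed from day 0. After three days at 37C and 5% CO2, sphere area is measured by phase contrast imaging, with activity referenced to DMSO.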

[13] = IUF_NPC1_viability_72hr: Viability Assessment at 72 hours in the Leibniz Research Institute for Environmental Medicine (IUF) Neural Progenitor Cell Proliferation Assay (NPC1) (AID 2284209)
Method in brief: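 Three-day continuous exposure of human neural progenitor spheres under EGF/FGF-driven proliferation; cell viability scored by alamar blue signal versus DMSO.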

[14] = UKN4_HCS_LUHMES_cell_viability: Viability Assessment in the University of Konstanz (UKN) Leist Lab Neurite Outgrowth Assay in human LUHMES cells (UKN4) (AID 2284232)
Method in brief: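 Measured in replated, 2-day-differentiated LUHMES cells treated 24 h; stained 30 min with H-33342 and calcein-AM before high-content imaging.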

[15] = UKN2_HCS_IMR90_cell_viability: Viability Assessment in the University of Konstanz (UKN) Leist Lab Neural Crest Cell Migration Assay in human induced IMR90 Pluripotent Stem Cells (UKN2) (AID 2284233);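 further: cells exposed to compound for 24 h after a 24 h migration phase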
Method in brief: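 After calcein-AM/Hoechst staining, viability is quantified by high-content fluorescence imaging, relative to DMSO, in iPSC (IMR90)-derived neural crest cells. Exposure lasts 24 h, starting after a 24 h migration period on PLO/laminin/fibronectin coating.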

[16] = IUF_NPC2a_radial_glia_migration_120hr: Leibniz Research Institute for Environmental Medicine (IUF) 120-hour Neural Progenitor Cell Migration Assay for Radial Glia Migration (NPC2a) (AID 2284298)
Method in brief: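 Readout: distance in um from sphere core edge to migration-area edge, derived from Hoechst nuclei density with a threshold-defined polynomial boundary. Spheres: hNPC, GW 16-19, 0.3 mm, on PDL/laminin; exposure 5 days; DMSO is baseline.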

[17] = IUF_NPC2a_radial_glia_migration_72hr: Leibniz Research Institute for Environmental Medicine (IUF) 72-hour Neural Progenitor Cell Migration Assay for Radial Glia Migration (NPC2a) (AID 2284299)
Method in brief: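 Spheres of human primary neural progenitors migrate on poly-D-lysine/laminin under compound exposure at 37C, 5% CO2. The 72 h radial glia migration distance comes from brightfield images, measured manually.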

[18] = IUF_NPC3_neuronal_differentiation_120hr: Leibniz Research Institute for Environmental Medicine (IUF) 120-hour Neuronal Differentiation Assay (NPC3) (AID 2284301)
Method in brief: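 Value is percent TUBB3-positive neurons among Hoechst-stained nuclei in the migration area, scored by trained CNN after 120 h differentiation. Primary hNPC spheres on poly-D-lysine/laminin, N2 medium, continuous dosing from day 0, half-refeed day 3; DMSO reference.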

[19] = IUF_NPC4_neurite_length_120hr: Leibniz Research Institute for Environmental Medicine (IUF) 120-hour Neuronal Morphology Assay for Neurite Length (NPC4) (AID 2284302)
Method in brief: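 Neurite length, the mean in um across TUBB3-stained neurons, is derived by skeletonization of high-content images after 120 h differentiation. Compound exposure, 7 concentrations plus solvent control, ran from plating of hNPC spheres on poly-D-lysine/laminin, with medium half-replaced on day 3.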

[20] = IUF_NPC5_oligodendrocyte_differentiation_120hr: Leibniz Research Institute for Environmental Medicine (IUF) 120-hour Oligodendrocyte Differentiation Assay (NPC5) (AID 2284304; active means hit-call score of the fitted dose curve at least 0.9, where 1 is the maximum;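 further: primary human fetal neural progenitor spheres plated to migrate and differentiate; share of O4-positive cells among Hoechst nuclei found by CNN image analysis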)
Method in brief: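 Oligodendrocyte differentiation was scored after 120 h as the O4-positive share of Hoechst-stained nuclei across the neurosphere migration area, using a trained convolutional neural network on high-content fluorescence images. Human fetal neural progenitor spheres were dosed from day 0, normalised to DMSO.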

[21] = IUF_NPC4_neurite_area_120hr: Leibniz Research Institute for Environmental Medicine (IUF) 120-hour Neuronal Morphology Assay for Neurite Area (NPC4) (AID 2284305; active means hit-call score of the fitted dose curve at least 0.9, where 1 is the maximum)
Method in brief: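 Neurite area (pixels, nuclei excluded) of TUBB3-positive neurons from hNPC spheres differentiating 5 days under continuous exposure at 37 C, 5% CO2. High-content imaging; loss of signal versus DMSO control across 7 concentrations.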

[22] = IUF_NPC2-5_cytotoxicity_120hr: Cytotoxicity Assessment at 120 hours in the Leibniz Research Institute for Environmental Medicine (IUF) Neural Progenitor Cell Migration and Differentiation Assay (NPC2-5) (AID 2284307; active means hit-call score of the fitted dose curve at least 0.9, where 1 is the maximum)
Method in brief: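 Sphere plating starts differentiation and exposure together at day 0. Compound solution is half-replaced on day 3. At 120 h, medium supernatant is taken for an LDH membrane-integrity read based on resazurin reduction to resorufin fluorescence.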

[23] = IUF_NPC2-5_cell_number_120hr: Cell Number Assessment at 120 hours in the Leibniz Research Institute for Environmental Medicine (IUF) Neural Progenitor Cell Migration and Differentiation Assay (NPC2-5) (AID 2284308);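 further: count of Hoechst-stained nuclei in migration zone around plated human neural progenitor spheres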
Method in brief: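 hNPC spheres, one per well, PDL/laminin, N2 medium, 37C, 5% CO2. Dosing day 0 → half-medium change with fresh compound day 3 → fix 120 h. Readout: Hoechst+ nuclei count, migration area; 7 concentrations plus solvent control.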

[24] = IUF_NPC2-5_viability_120hr: Viability Assessment at 120 hours in the Leibniz Research Institute for Environmental Medicine (IUF) Neural Progenitor Cell Migration and Differentiation Assay (NPC2-5) (AID 2284312)
Method in brief: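 Alamar blue resorufin fluorescence read after 5 days of differentiation, with compound present from day 0 and replenished at day 3. Primary hNPC spheres on laminin-coated plates, 37C; seven concentrations plus solvent control, fitted against DMSO.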

[25] = IUF_NPC1_cytotoxicity_72hr: Cytotoxicity Assessment at 72 hours in the Leibniz Research Institute for Environmental Medicine (IUF) Neural Progenitor Cell Proliferation Assay (NPC1) (AID 2284332; active means hit-call score of the fitted dose curve at least 0.9, where 1 is the maximum;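 further: rising LDH signal means more cytotoxicity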)
Method in brief: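 Readout is fluorescence from LDH-dependent resazurin conversion, sampled from culture medium after compound contact lasting 72 h. Each well holds one 0.25-0.35 mm human progenitor sphere kept at 37C, 5% CO2 with EGF and FGF.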

Measured: AC50

COP(=S)(OC)SCC(=O)N(C)C=O
inactive: [1] | [2] | [3] | [4] | [5]

CNC(=O)Oc1cccc(C(C)C)c1
inactive: [4] | [5]

FC(F)(F)C(F)(F)C(F)(F)C(F)(F)C(F)(F)C(F)(F)C(F)(F)CCI
inactive: [6]

CC(C)CC(C)c1sccc1NC(=O)c1cn(C)nc1C(F)(F)F (stereo unspecified)
active: [9] 65.6 µM | [10] 73.1 µM | [15] 77.1 µM | [16] 10 µM | [20] 5.68 µM
inactive: [7] | [8] | [11] | [12] | [13] | [14] | [17] | [18] | [19] | [21] | [22] | [23] | [24] | [25]

CC1(C)C(C=C(Cl)Cl)[C@H]1C(=O)O[C@H](C#N)c1cccc(Oc2ccccc2)c1 (stereo partly specified)
inactive: [7] | [8] | [9] | [10] | [11] | [12] | [13] | [14] | [15] | [16] | [17] | [18] | [19] | [21] | [22] | [23] | [24] | [25]
active: [20] 1 µM

Reference: PubChem BioAssay (EPA / NIEHS)
